Assay outcomes as filed in PubChem.
This is a sample that favours compounds with a hit; in the whole collection about 6.7% have one here.
Tcruzi prolif: blocks T. cruzi growth in NIH3T3 culture. inhibition, % at 8.34 µM. T. cruzi beta-gal in NIH3T3, GalScreen luminescence, 90 h. 77,000 compounds, 5.9% hits;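 active means mean inhibition above about 93%, with at least 55% of replicates each passing it, limit read from the data, passing the limit was not always enough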
C diff HTS: blocks growth of Clostridium difficile | Clostridium difficile clinical isolate growth, OD600, 24 h; hits give low values | 86,000 compounds, 0.25% hits | growth activity, negative = inhibition, % at 16 µg/mL (by protocol);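 active means mean growth activity at or below -80% and every replicate also at or below -80%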;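 further: 0% = DMSO wells and -100% = levofloxacin 16 µg/mL wells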
Pf Dd2 inh: P. falciparum Dd2 growth inhibition. activity change, % at 10 µM. SYBR Green, 72 h; hits give low values. 94,000 compounds, 2.3% hits; in the data active means activity change below about -80%
Starred values were filed as active, the others as inactive; nt = not tested or not shown; ! = not active in a repeat.

SMILES	Tcruzi prolif	C diff HTS	Pf Dd2 inh
C[C@@H]1CCCCO[C@@H](CN(C)CC2CC2)[C@H](C)CN([C@H](C)CO)C(=O)c2cc(NC(=O)Nc3ccccc3)ccc2O1	85.6	nt	-35.2
C[C@H](CO)N1C[C@H](C)[C@@H](CN(C)Cc2ccccn2)Oc2cc(-c3ccccc3)ccc2S1(=O)=O	50.8	-5.6	-39.5
Cc1ccc(S(=O)(=O)N(C)C[C@H]2OCCCC[C@@H](C)Oc3ccc(NC(=O)c4ccccc4)cc3C(=O)N([C@@H](C)CO)C[C@H]2C)cc1	10.9	nt	-65.5
CC(=O)N(C)C[C@H]1Oc2cc(-c3cccc(C#N)c3)ccc2S(=O)(=O)N([C@@H](C)CO)C[C@H]1C	-13.2	-5.8	-12.2
COc1ccc(NC(=O)N(C)C[C@H]2OCCCC[C@H](C)Oc3ccc(NC(=O)Cc4ccccc4)cc3C(=O)N([C@H](C)CO)C[C@H]2C)cc1	-4.1	0.3	-87.3*
C[C@@H]1CN([C@H](C)CO)C(=O)c2cc(NC(=O)Nc3ccccc3)ccc2O[C@@H](C)CCCCO[C@H]1CN(C)Cc1ccc(Cl)c(Cl)c1	67.8	18.7	-85.6*
C[C@@H]1CN([C@@H](C)CO)C(=O)c2cc(NC(=O)NC3CCCCC3)ccc2O[C@@H](C)CCCCO[C@@H]1CN(C)S(=O)(=O)c1ccc(F)cc1	0.8	20.3	-77.0
CO[C@H]1CN(C)C(=O)c2cc(NC(=O)c3ccccc3)ccc2OC[C@@H](C)N(C(=O)C2CC2)C[C@H]1C	15.9	nt	11.0
C[C@H](CO)N1C[C@H](C)[C@@H](CN(C)Cc2cncnc2)Oc2cc(C#C[C@@H](C)O)ccc2S1(=O)=O	6.8	1.9	30.8
CO[C@H]1CN(C)C(=O)c2cc(NC(=O)C3CC3)ccc2OC[C@H](C)N(Cc2cc(F)ccc2F)C[C@H]1C	94.5	nt	-87.5*
COc1ccc(C#Cc2ccc([C@@H]3[C@H]4CN(C(=O)Nc5ccc(F)cc5)CCCCN4[C@H]3CO)cc2)cc1	0.6	48.6	-6.6
COc1cccc(-c2cnc3c(c2)C(=O)N([C@@H](C)CO)C[C@H](C)[C@@H](CN(C)C(=O)CN(C)C)O3)c1	42.5	-2.5	-0.5
COc1ccc(NC(=O)N(C)C[C@@H]2OCCCC[C@H](C)Oc3ccc(NC(=O)CCCN(C)C)cc3C(=O)N([C@@H](C)CO)C[C@H]2C)cc1	-28.4	-9.5	19.9
COc1ccc(S(=O)(=O)N(C)C[C@H]2OCCCC[C@H](C)Oc3ccc(NS(=O)(=O)c4ccc(Cl)cc4)cc3C(=O)N([C@@H](C)CO)C[C@H]2C)cc1	nt	0.6	-88.0*
CCC(=O)N1CC2(CN(C(=O)Nc3ccc(F)cc3)C2)c2c([nH]c3cc(OC)ccc23)[C@@H]1CO	nt	-2.5	-83.7*
CC(=O)N(C)C[C@@H]1Oc2cc(C#CC3CCCC3)ccc2S(=O)(=O)N([C@@H](C)CO)C[C@H]1C	57.9	-3.3	-41.6
COc1ccc(C#Cc2cccc(-c3nc(C(=O)N[C@@H]4CCN(Cc5ccccc5)C4)cc4c3[C@@H](CCO)N(S(=O)C(C)(C)C)C4)c2)cc1OC (stereo partly drawn)	nt	-2.4	-88.2*
O=C(C[C@@H]1C[C@@H]2c3cc(NC(=O)c4ccc5c(c4)OCO5)ccc3O[C@@H]2[C@H](CO)O1)NCc1ccc(Oc2ccccc2)cc1	-10.6	-19.6	-39.4
CCCNC(=O)N1C[C@@H]2[C@H](c3ccccc31)[C@@H](CO)N2Cc1ccccc1F	9.6	0.3	-3.7
C[C@H]1CN([C@@H](C)CO)C(=O)c2cccc(NC(=O)CCCCCC(=O)Nc3ccccc3N)c2O[C@H]1CN(C)Cc1ccc(C(F)(F)F)cc1	nt	7.4	-85.4*
C[C@H]1CN([C@@H](C)CO)C(=O)Cc2cc(NC(=O)Cc3cn(C)c4ccccc34)ccc2O[C@H]1CN(C)Cc1ccc(C(F)(F)F)cc1	90.1	1.7	-79.4
COc1ccc2c3c([nH]c2c1)[C@@H](CO)N(C(=O)C1CCCC1)CC31CN(C)C1	nt	-7.8	-32.0
CCC(=O)N(C)C[C@H]1Oc2cc(C#CC3CCCCC3)ccc2S(=O)(=O)N([C@H](C)CO)C[C@H]1C	104.2	-8.6	-63.5
O=C(C[C@H]1C[C@H]2c3cc(NC(=O)NC4CCCC4)ccc3O[C@H]2[C@H](CO)O1)NCc1ccc(-c2ccccc2)cc1	78.3	2.8	-16.7
COc1ccc2c3c(n(C)c2c1)[C@@H](CO)N(Cc1ccc(F)cc1)CC31CCN(CC2CC2)CC1	nt	-0.4	-86.5*
SMILES	Tcruzi prolif	C diff HTS	Pf Dd2 inh
CCNC(=O)C[C@H]1CC[C@H]2[C@@H](COC[C@H](O)CN2C(=O)C2CC2)O1	-10.6	-3.4	-0.8
CCCNC(=O)N1CC2(CCN(C(=O)c3cnccn3)CC2)c2c([nH]c3cc(OC)ccc23)[C@@H]1CO	nt	0.4	6.5
CN(C)CC#Cc1cccc(-c2nc(C(=O)N[C@@H]3CCN(Cc4ccccc4)C3)cc3c2[C@@H](CCO)N(S(=O)C(C)(C)C)C3)c1 (stereo partly drawn)	nt	3.5	-63.9
CN(C)CC(=O)Nc1ccc2c(c1)[C@H]1C[C@@H](CC(=O)NCc3ccccc3)O[C@H](CO)[C@H]1O2	11.8	nt	5.1
CN1C(=O)c2cc(NC(=O)NC3CCCC3)ccc2OC[C@@H]2O[C@H](CC(=O)NCC3CC3)CC[C@@H]21	2.3	-11.7	8.7
O=C(C1CCCC1)N1CC[C@H]2[C@H](CO)Nc3ccc(-c4cccc(F)c4)cc3[C@H]21	nt	28.3	-49.4
N#Cc1cccc(-c2ccc(C3[C@@H]4CN(C(=O)C5CC5)C[C@H]3N4)cc2)c1 (stereo partly drawn)	nt	-5.3	-90.2*!
COc1ccccc1-c1ccc([C@@H]2[C@@H](C#N)N(C(=O)C3CCCC3)[C@@H]2CO)cc1	nt	-2.4	-30.6
COc1ccccc1NC(=O)N1C[C@@H](O)COC[C@H]2O[C@@H](CC(=O)NCCc3ccccc3)CC[C@@H]21	57.6	nt	-21.8
C/C=C/c1ccc2c(c1)[C@H]1[C@H](CCN1C(=O)C1CCCC1)[C@@H](CO)N2	nt	-7.4	-85.8*
COc1ccc2c3c(n(C)c2c1)[C@H](CO)N(C(=O)Cc1ccccc1)CC31CN(C(=O)Cc2ccccc2)C1	nt	9.3	-83.1*
C[C@H]1CN([C@@H](C)CO)S(=O)(=O)c2ccc(C3=CCCCC3)cc2O[C@@H]1CN(C)C(=O)c1ccccc1	94.7	-8.0	-17.2
O=C(C[C@H]1C[C@@H]2c3cc(NC(=O)C4CCOCC4)ccc3O[C@@H]2[C@H](CO)O1)NCc1ccccn1	21.1	0.8	-5.0
CO[C@@H]1CN(C)C(=O)c2cc(NC(=O)Nc3ccc(C(F)(F)F)cc3)ccc2OC[C@@H](C)NC[C@@H]1C	-10.9	nt	-81.0*
C/C=C/c1ccc([C@@H]2[C@H](CO)N(Cc3cncnc3)C23CN(C(=O)CC)C3)cc1	nt	7.9	-14.2
C[C@H]1CCCCO[C@@H](CN(C)Cc2ccccc2)[C@@H](C)CN([C@@H](C)CO)C(=O)c2cc(NC(=O)Nc3ccc4c(c3)OCO4)ccc2O1	93.5	-3.2	-85.7*
CCCN1CCC2(CC1)CN(Cc1ccccc1OC)[C@H](CO)c1c2c2ccc(OC)cc2n1C	nt	8.9	-92.1*
CCS(=O)(=O)N1CC2(CN(Cc3ccccc3F)[C@@H](CO)c3[nH]c4cc(OC)ccc4c32)C1	nt	-0.9	-87.3*
C[C@@H]1CN([C@@H](C)CO)C(=O)c2c(c3ccccc3n2C)-c2ccccc2CO[C@@H]1CN(C)Cc1ccc(O)cc1	nt	-7.0	-41.7
CO[C@@H]1CN(C)C(=O)c2cc(NC(=O)C3CC3)ccc2OC[C@@H](C)N(Cc2cccc(F)c2)C[C@@H]1C	62.7	nt	-58.9
CC(=O)N(C)C[C@H]1Oc2ncc(C#C[C@H](C)O)cc2C(=O)N([C@@H](C)CO)C[C@@H]1C	-0.6	-0.9	18.8
COc1ccc(S(=O)(=O)Nc2ccc3c(c2)C(=O)N([C@H](C)CO)C[C@H](C)[C@H](CN(C)S(=O)(=O)c2ccc(Cl)cc2)OCCCC[C@@H](C)O3)cc1	93.8	13.8	-37.7
COc1ccccc1-c1ccc([C@@H]2[C@H](CO)N3CCCCN(C(=O)NC4CCCC4)C[C@@H]23)cc1	54.0	23.4	13.3
N#C[C@H]1[C@@H](c2ccccc2-c2ccc(F)cc2)[C@@H](CO)N1C(=O)NC1CCCC1	nt	-17.2	-16.4
